Consider 3 molecules from PubChem BioAssay (NCATS).

What all share (test): qHTS profiling for inhibitors of Plasmodium falciparum proliferation (AID 504749); also: nearly all actives have a fitted effect of over 60% in size
Holding throughout (conditions): P. falciparum in erythrocytes, SYBR Green DNA, 72 h; series mostly up to 28.7 µM
(In general: qHTS replaces the single test concentration by a dilution series.)

For one assay, the system named is 7G8. An outline of the steps: (§1)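 SYBR Green fluorescence of parasite DNA, read after lysis and overnight dark incubation, measured growth over 72 h in erythrocyte culture at 0.3% parasitemia and 2.5% hematocrit. Data normalised to DMSO and 0.29 uM artemisinin, with plate-drift correction.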
The test system of a further assay is ATS95. The procedure, abridged: as §1
In another assay the test system is C2A. An outline of the steps:
as §1

The test system of a further assay is CP191. An outline of the steps: as §1
For another assay, the system named is CP211. The procedure, abridged:
as §1

A further assay deals with CP215. The procedure, abridged: as §1
A further assay deals with CP217. The procedure, abridged: as §1
Another assay deals with CP237. An outline of the steps: as §1
In a further assay the test system is CP252. The procedure, abridged: as §1
The test system of a further assay is CP256. An outline of the steps:
as §1

The next assay concerns CP268. An outline of the steps: as §1
The test system of a further assay is CP269. The procedure, abridged:
as §1

The test system of another assay is CP305. The procedure, abridged: as §1
A further assay relates to DIV17. The procedure, abridged:
as §1

The next assay has as its system N140. An outline of the steps:
as §1

A further assay relates to P93_24. An outline of the steps: as §1
Another assay relates to PC15. An outline of the steps:
as §1

Another assay concerns PC26. An outline of the steps:
as §1

The test system of the next assay is PC49. An outline of the steps:
as §1

The subject of another assay is TAB109. An outline of the steps: as §1

Records with an inconclusive call do not appear. Active and inactive are the calls of the source. Calls follow the shape of the dose curve; as a rule, active = well fitted inhibition curve with a large enough effect; inconclusive = small, poorly fitted or top-dose-only effect; inactive = flat fitted curve, though single readings scatter.
Potency is read from the fitted curve at half-maximal effect.

Take `C[C@@]12C(=O)OC(=O)[C@]1(C)[C@H]1CC[C@@H]2O1`: the Potency in the assay on 7G8 was 2820 nM (active); in the assay with ATS95, 3980 nM (active); in the assay with C2A, 3980 nM (active); with CP191, 1580 nM (active); in the assay on CP211 it was 5100 nM (active); with CP215, 2280 nM (active). Besides, the Potency is 2510 nM (active) with CP217; 1260 nM (active) with CP237; 3980 nM (active) in the assay on CP252; 3980 nM (active) in the assay with CP256; 2870 nM (active) in the assay on CP268; 2560 nM (active) in the assay with CP269. The Potency with CP305 was 2870 nM (active); with DIV17, 2030 nM (active); with N140, 4470 nM (active); in the assay on P93_24, 3980 nM (active); in the assay with PC15 it was 3980 nM (active); in the assay on PC26, 2870 nM (active). The Potency in the assay with PC49 is 2240 nM (active); in the assay with TAB109, 2820 nM (active).

Regarding `C=C1CCC2[C@](C)(CO)C(O)CC[C@]2(C)C1C/C=C1/C(=O)OCC1O` (stereo not given in full), in the assay with CP268, the Potency entry was “inactive”.

For the molecule `CC(/C=C1\SC(=S)N(CC(=O)O)C1=O)=C\c1ccccc1`, the Potency entry with 7G8, with ATS95, in the assay on C2A, in the assay on CP191, with CP211 and in the assay on CP215 was “inactive” each time. The Potency entry with CP217, with CP237, in the assay on CP252, in the assay with CP256, in the assay with CP269 and in the assay with CP305 was “inactive” each time. The Potency entry in the assay with DIV17, in the assay on N140, in the assay on P93_24, in the assay with PC15, in the assay on PC26 and in the assay on PC49 was “inactive” throughout. In the assay with TAB109, the Potency entry is “inactive”.
